A number with no mark means an inactive call. No rule for the calls is given here.
test system: HIV-1 nucleocapsid protein NCp7 (binding to TG oligonucleotide); assay: HIV Nucleocapsid (AID 346); conditions: HIV-1 NC / fluorescein-TGTGTGTG probe, fluorescence polarization;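 also: potency is for inhibitors that block NC binding and lower polarization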
Summary of the method: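 Fluorescence polarization binding of 100 nM HIV-1 NC to 10 nM fluorescein-labelled TG4xF oligonucleotide. Buffer was Hepes pH 7.5 with 250mM NaCl, 1uM ZnCl2, TCEP and 2-mercaptoethanol. Compounds were incubated 1 hr at room temperature before the read.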
Potency is read from the fitted curve at half-maximal effect.

Row | Compound | Potency
1 | Cc1noc(C)c1C(=O)N1CCC2(CCCN(Cc3nccs3)C2)CC1 | > 20 µM
2 | COc1ccccc1CNc1cc(-c2c(C)noc2C)ncn1 | > 20 µM
3 | Clc1ccccc1-c1nccc(NCc2ccccc2)n1 | > 20 µM
4 | COc1ccc(Oc2ncc3nc(CCc4ccccc4)c(=O)n(CCC#N)c3n2)cc1 | > 20 µM
5 | Cn1cccc1C(=O)N1CCC[C@@]2(CCN(Cc3ccc(C#N)cc3)C2)C1 | > 20 µM
6 | CN(C)c1nc(-c2ccc3c(c2)OCO3)nc2ccccc12 | > 20 µM
7 | COc1cccc(Cn2c(=O)c(-c3ccc(F)cc3)nc3cnc(N4CCNCC4)nc32)c1 | > 20 µM
8 | O=c1c(-c2cc(F)cc(F)c2)nc2cnc(Oc3ccccc3)nc2n1C[C@H]1CCCO1 | > 20 µM
9 | c1cncc(-c2nc(NCc3cccs3)c3ccccc3n2)c1 | > 20 µM
10 | CC(C)NC(=O)N1CC[C@@]2(CCCN(S(C)(=O)=O)C2)C1 | > 20 µM
11 | CC(C)CN1CCCC2(CCN(S(=O)(=O)c3ccccc3)CC2)C1 | > 20 µM
12 | COc1ccccc1CCn1c(=O)c(-c2cn(C)c3ccccc23)nc2cncnc21 | > 4 µM
13 | COC(=O)N1CCC2(CCCN(c3ccccn3)C2)CC1 | > 20 µM
14 | N#Cc1cccc(-c2nc3cnc(N4CCOCC4)nc3n(C[C@H]3CCCO3)c2=O)c1 | > 20 µM
15 | N#CCCn1c(=O)c(CCc2ccccc2)nc2cnc(Oc3ccccc3)nc21 | > 20 µM
